In ChEMBL document CHEMBL2218924, “A broad activity screen in support of a chemogenomic map for kinase signalling research and drug discovery” (Biochem J, 2013) one finds residual activity data, which are given here for 1 compound.

One may read the residual activity as the signal under treatment as a percentage of the control signal.

Assay [1] addresses T1, Ephrin type-B receptor 1 (Homo sapiens) (UniProt P54762).
T1 sequence (whole entry): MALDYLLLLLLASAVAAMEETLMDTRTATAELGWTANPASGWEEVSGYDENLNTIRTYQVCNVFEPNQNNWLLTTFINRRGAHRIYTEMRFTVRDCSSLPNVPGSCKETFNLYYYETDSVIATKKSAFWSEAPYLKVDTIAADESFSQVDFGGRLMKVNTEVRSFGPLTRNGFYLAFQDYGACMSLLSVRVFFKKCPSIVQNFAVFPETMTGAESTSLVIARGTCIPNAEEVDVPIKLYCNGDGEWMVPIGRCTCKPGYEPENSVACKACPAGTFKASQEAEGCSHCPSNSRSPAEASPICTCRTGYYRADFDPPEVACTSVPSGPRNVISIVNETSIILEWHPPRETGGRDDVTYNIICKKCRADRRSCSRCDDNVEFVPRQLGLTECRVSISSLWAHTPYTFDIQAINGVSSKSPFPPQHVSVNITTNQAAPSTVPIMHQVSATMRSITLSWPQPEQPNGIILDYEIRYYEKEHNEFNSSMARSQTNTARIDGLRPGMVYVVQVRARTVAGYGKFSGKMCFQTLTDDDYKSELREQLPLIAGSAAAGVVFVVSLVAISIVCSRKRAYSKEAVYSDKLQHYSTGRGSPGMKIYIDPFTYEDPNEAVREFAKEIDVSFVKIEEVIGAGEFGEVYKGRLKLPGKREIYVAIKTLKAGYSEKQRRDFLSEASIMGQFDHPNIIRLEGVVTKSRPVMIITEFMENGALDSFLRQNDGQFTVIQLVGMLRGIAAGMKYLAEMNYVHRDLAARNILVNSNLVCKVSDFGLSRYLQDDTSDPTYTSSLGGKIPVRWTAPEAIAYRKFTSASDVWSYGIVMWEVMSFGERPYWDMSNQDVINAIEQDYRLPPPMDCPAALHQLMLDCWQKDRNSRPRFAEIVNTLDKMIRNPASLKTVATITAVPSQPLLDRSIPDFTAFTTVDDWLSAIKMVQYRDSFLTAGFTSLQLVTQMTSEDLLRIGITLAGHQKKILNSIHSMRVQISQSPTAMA
Conditions: at 10 µM; call rule not given here.

Assay [2] deals with T2, Ephrin type-B receptor 2 (Homo sapiens) (UniProt P29323).
T2 sequence (whole entry): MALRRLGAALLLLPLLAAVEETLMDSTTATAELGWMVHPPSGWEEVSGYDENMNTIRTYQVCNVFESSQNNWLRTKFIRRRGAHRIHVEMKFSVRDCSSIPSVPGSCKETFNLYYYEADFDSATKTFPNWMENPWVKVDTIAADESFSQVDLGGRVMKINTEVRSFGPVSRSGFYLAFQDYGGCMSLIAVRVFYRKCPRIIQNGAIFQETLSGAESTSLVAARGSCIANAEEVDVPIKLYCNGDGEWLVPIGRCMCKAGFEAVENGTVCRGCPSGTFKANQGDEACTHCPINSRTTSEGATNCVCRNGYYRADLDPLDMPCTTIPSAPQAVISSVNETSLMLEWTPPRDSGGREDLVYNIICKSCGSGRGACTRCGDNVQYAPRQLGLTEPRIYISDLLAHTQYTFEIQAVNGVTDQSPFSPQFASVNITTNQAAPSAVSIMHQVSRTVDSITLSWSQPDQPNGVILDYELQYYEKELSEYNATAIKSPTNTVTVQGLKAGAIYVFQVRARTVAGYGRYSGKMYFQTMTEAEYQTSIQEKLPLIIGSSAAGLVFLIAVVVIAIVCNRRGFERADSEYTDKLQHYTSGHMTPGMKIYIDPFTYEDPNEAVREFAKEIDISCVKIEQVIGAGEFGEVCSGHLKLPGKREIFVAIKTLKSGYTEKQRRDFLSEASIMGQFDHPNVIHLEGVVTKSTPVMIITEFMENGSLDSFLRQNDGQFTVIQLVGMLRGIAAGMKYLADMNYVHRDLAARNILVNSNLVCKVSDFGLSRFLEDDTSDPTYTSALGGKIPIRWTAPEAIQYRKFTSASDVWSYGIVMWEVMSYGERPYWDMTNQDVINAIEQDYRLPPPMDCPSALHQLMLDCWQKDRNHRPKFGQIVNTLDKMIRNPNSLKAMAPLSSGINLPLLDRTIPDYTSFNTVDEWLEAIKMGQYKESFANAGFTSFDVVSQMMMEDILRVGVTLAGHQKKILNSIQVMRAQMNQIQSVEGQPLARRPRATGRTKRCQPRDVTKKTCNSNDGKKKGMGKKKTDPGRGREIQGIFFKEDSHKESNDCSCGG
Conditions: at 1 µM.

The target in assay [3] is T2, Ephrin type-B receptor 2 (Homo sapiens). Conditions: at 10 µM.
In assay [4] the target is T3, Ephrin type-B receptor 3 (Homo sapiens) (UniProt P54753).
T3 sequence (whole entry): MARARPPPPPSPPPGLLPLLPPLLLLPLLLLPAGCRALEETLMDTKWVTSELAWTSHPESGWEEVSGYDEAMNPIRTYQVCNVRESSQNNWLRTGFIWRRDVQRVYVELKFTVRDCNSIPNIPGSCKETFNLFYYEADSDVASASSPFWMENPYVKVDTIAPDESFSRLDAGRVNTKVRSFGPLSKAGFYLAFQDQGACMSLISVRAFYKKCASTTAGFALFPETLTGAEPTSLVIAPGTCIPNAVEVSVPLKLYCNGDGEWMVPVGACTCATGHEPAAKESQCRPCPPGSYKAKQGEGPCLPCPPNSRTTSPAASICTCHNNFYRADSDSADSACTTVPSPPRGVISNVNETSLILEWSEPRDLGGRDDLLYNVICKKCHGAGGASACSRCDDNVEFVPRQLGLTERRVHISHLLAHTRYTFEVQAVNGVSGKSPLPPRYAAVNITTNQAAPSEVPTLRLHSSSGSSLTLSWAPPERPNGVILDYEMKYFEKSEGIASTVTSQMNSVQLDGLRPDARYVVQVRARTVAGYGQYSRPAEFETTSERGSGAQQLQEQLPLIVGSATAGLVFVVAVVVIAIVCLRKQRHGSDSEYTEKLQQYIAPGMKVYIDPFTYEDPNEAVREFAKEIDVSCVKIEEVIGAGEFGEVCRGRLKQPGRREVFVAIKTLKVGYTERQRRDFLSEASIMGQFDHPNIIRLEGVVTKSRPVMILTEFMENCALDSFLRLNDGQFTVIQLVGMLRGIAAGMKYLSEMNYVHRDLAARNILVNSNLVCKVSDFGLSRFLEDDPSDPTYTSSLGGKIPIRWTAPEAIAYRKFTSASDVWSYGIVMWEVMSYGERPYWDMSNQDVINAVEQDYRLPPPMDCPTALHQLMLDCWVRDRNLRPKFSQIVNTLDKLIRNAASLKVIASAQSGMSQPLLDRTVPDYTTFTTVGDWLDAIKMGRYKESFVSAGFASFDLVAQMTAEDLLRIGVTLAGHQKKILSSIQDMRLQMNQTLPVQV
As to conditions: at 1 µM.

Assay [5] addresses T3, Ephrin type-B receptor 3 (Homo sapiens). As to conditions: at 10 µM.
In assay [6] the target is T4, Ephrin type-B receptor 4 (Homo sapiens) (UniProt P54760).
T4 sequence (whole entry): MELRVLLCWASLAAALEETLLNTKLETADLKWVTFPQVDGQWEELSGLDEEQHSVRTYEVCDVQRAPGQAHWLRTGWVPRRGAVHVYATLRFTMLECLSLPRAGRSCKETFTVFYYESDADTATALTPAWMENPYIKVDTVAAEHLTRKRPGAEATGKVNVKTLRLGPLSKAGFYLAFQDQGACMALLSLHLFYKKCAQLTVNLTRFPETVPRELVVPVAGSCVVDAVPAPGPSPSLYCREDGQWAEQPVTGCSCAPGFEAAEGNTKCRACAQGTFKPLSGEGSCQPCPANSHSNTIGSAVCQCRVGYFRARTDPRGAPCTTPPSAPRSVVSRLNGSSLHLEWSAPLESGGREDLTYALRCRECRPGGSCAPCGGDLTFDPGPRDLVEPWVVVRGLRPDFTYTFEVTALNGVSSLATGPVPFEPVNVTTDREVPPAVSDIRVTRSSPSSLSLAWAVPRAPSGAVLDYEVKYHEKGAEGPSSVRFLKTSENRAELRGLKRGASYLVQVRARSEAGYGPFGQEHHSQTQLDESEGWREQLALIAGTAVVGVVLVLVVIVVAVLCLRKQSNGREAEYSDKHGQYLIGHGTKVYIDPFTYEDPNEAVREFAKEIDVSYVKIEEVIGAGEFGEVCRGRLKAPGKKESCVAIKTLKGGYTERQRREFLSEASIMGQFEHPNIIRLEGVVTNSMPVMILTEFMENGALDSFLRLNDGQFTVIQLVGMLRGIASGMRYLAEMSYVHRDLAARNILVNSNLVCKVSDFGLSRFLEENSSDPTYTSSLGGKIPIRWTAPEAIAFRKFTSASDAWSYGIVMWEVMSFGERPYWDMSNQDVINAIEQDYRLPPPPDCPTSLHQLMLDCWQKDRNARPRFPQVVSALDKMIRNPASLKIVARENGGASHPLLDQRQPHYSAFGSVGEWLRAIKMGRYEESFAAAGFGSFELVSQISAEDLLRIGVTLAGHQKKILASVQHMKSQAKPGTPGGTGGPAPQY
Conditions: at 1 µM.

The target in assay [7] is T4, Ephrin type-B receptor 4 (Homo sapiens). As to conditions: at 10 µM.
The target of assay [8] is Receptor tyrosine-protein kinase erbB-4 (Homo sapiens) (UniProt Q15303). As to conditions: at 1 µM.
Sequence of Receptor tyrosine-protein kinase erbB-4 (Homo sapiens) (Q15303 whole entry): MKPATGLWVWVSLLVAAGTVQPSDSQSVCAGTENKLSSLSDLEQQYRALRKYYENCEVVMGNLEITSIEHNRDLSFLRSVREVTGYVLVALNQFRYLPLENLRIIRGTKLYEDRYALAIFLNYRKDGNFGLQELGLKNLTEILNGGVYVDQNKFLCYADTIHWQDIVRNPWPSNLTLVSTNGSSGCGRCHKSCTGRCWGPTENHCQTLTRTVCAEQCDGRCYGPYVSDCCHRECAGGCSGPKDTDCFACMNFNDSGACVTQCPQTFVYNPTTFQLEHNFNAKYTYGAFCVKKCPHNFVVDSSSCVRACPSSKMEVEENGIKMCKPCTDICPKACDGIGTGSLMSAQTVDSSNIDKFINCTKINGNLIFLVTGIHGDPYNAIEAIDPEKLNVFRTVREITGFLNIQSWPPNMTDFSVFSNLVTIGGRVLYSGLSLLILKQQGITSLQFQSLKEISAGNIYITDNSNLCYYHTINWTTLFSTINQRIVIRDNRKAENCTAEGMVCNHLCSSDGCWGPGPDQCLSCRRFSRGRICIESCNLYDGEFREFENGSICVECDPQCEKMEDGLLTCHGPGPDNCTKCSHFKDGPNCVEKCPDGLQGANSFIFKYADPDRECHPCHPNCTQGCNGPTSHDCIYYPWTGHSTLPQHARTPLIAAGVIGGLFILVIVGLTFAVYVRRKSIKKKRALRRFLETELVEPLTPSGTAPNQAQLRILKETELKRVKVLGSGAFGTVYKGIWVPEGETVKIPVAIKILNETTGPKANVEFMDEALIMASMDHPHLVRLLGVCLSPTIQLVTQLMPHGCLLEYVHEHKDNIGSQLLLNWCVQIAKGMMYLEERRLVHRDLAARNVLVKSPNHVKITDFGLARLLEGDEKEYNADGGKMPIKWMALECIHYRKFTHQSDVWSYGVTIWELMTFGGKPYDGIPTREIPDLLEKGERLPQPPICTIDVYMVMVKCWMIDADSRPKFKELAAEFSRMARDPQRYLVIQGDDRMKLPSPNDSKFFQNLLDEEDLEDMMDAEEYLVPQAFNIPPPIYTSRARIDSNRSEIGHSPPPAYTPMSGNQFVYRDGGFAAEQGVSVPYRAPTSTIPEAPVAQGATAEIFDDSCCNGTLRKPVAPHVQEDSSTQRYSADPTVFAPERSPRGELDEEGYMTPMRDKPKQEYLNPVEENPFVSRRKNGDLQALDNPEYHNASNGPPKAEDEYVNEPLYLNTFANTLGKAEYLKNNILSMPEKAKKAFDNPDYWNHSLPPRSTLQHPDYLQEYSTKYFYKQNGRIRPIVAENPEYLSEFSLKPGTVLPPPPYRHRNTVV
Assay [9] has the same target. As to conditions: at 10 µM.
Assay [10] has as its target Focal adhesion kinase 1 (Homo sapiens) (UniProt Q05397). Conditions: at 1 µM.

SMILES strings stand for the structures.

Sequence of Focal adhesion kinase 1 (Homo sapiens) (Q05397 2-1052 limits assumed): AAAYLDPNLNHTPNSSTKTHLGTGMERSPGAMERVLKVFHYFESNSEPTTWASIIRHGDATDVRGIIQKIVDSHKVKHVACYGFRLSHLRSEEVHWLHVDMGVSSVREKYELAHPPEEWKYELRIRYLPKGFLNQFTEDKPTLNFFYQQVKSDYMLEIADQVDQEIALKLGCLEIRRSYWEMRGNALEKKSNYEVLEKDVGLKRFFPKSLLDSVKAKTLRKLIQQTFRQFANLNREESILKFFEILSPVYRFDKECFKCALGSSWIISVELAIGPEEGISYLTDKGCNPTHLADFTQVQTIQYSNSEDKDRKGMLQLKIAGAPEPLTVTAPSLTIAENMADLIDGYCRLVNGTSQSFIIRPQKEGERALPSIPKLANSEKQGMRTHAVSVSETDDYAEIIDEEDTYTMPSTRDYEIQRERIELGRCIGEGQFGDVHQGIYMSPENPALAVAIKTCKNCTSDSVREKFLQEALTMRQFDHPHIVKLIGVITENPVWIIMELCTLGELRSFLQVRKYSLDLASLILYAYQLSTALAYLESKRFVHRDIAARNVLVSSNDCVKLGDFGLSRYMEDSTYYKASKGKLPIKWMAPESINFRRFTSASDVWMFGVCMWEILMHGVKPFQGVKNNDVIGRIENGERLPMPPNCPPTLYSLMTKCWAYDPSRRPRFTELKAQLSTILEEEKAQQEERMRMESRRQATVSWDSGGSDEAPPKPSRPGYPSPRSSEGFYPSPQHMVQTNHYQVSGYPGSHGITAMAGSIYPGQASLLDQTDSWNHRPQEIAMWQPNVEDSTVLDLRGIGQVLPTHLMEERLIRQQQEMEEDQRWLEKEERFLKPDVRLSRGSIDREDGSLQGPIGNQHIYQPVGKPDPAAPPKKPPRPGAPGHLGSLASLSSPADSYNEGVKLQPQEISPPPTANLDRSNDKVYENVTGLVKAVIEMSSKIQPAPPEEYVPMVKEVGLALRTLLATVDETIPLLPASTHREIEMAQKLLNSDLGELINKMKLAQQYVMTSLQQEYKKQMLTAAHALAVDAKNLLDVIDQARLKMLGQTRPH

As for `Cn1cc(/C=C2\C(=O)Nc3ccc(S(N)(=O)=O)cc32)c2ccccc21`, the residual activity in [1] is 21%; in assay [2] it was 73%; in assay [3] it was 49%; in assay [4], 100% (inactive); in assay [5], 117%; in assay [6], 57%. The residual activity in [7] came out at 11%; in assay [8], 94%; in assay [9], 85%; in [10] it was 103%.
